Source: PubChem BioAssay (NCI)
The panel holds about 79,000 compounds, 15% with a hit somewhere; the sample as a whole holds those more often. Calls of active or inactive are those of the source. Rule as the data show it: active = growth inhibition above about 70%; inactive = the rest.

Key:
[1] = NCI Yeast Anticancer Drug Screen. Data for the wt1 strain (AID 149);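 also: 0% = growth of vehicle-treated wt1 cultures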; settings: S. cerevisiae wt1 strain (SPY 50644) growth inhibition, active compounds read high
Summary of the method: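 Readout: yeast growth inhibition, normalised to vehicle controls, in the wt1 strain exposed to test compounds.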

[2] = NCI Yeast Anticancer Drug Screen. Data for the rad50EPP+ strain (AID 151);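 also: 0% = growth of vehicle-treated control cultures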; settings: S. cerevisiae rad50 mutant strain, active compounds read high
Summary of the method: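 Yeast strain carrying rad50 alteration (rad50EPP+) exposed to compounds; growth inhibition measured relative to vehicle-treated controls.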

[3] = NCI Yeast Anticancer Drug Screen. Data for the mgt1 strain (AID 153); settings: S. cerevisiae mgt1 mutant growth inhibition, active compounds read high
Summary of the method: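 Yeast mgt1 strain (DNA repair/cell-cycle alteration panel) exposed to compounds; growth inhibition measured relative to vehicle-treated controls.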

[4] = NCI Yeast Anticancer Drug Screen. Data for the rad50 strain (AID 155);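 also: 0% = growth of vehicle-only cultures of the same strain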; settings: S. cerevisiae rad50 strain growth inhibition, active compounds read high
Summary of the method: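 Compounds were tested on a yeast strain with an engineered DNA damage repair alteration; the reported value is growth inhibition normalised to vehicle treatment.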

[5] = NCI Yeast Anticancer Drug Screen. Data for the mec2-1 strain (AID 157); settings: S. cerevisiae mec2-1 strain, active compounds read high
Summary of the method: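 mec2-1 yeast strain, carrying an alteration in DNA damage repair or cell cycle control, was exposed to compounds; growth inhibition was measured relative to vehicle-treated controls.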

[6] = NCI Yeast Anticancer Drug Screen. Data for the rad14 strain (AID 159);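 also: 0% = growth of vehicle-treated control cultures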; settings: S. cerevisiae rad14 strain growth inhibition, active compounds read high
Summary of the method: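 Compound-treated yeast with a defined DNA-repair lesion; growth inhibition normalised to vehicle-treated cultures.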

[7] = NCI Yeast Anticancer Drug Screen. Data for the sgs1 mgt1 strain (AID 161);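 also: 0% = growth of cultures given vehicle only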; settings: S. cerevisiae sgs1 mgt1 strain, active compounds read high
Summary of the method: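 Percent growth inhibition was derived by comparing compound-exposed mutant yeast with vehicle-exposed cultures. The strain carries alterations in DNA damage repair.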

[8] = NCI Yeast Anticancer Drug Screen. Data for the CLN2oe strain (AID 163);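 also: 0% = growth of vehicle-only control cultures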; settings: S. cerevisiae CLN2oe strain, active compounds read high
Summary of the method: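 Yeast cells carrying a defined cell-cycle control alteration were exposed to test compounds. Growth inhibition was scored against vehicle-treated control cultures.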

[9] = NCI Yeast Anticancer Drug Screen. Data for the bub3 strain (AID 167); settings: S. cerevisiae bub3 mutant strain, active compounds read high
Summary of the method: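 Growth of a checkpoint-deficient yeast mutant is measured after compound exposure. Values represent inhibition relative to vehicle.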

[10] = NCI Yeast Anticancer Drug Screen. Data for the wt2 strain (AID 169);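 also: 0% = growth of vehicle-treated yeast cultures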; settings: S. cerevisiae wt2 strain growth inhibition, active compounds read high
Summary of the method: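 Yeast cells were exposed to test compounds, and growth inhibition was measured relative to vehicle-treated controls.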

[11] = NCI Yeast Anticancer Drug Screen. Data for the mlh1 strain (AID 171);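 also: 0% = growth of vehicle-treated control cultures of the same strain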; settings: S. cerevisiae mlh1 strain growth inhibition, active compounds read high
Summary of the method: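 Yeast carrying a defined genetic alteration in DNA damage repair or cell cycle control were exposed to test compounds. Growth inhibition was measured relative to vehicle-treated controls.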

[12] = NCI Yeast Anticancer Drug Screen. Data for the sgs1 strain (AID 173);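 also: 0% = growth of vehicle-only control cultures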; settings: S. cerevisiae sgs1 mutant, active compounds read high
Summary of the method: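 Yeast mutant strains carrying defined defects in DNA damage repair or cell cycle control were exposed to test compounds. Growth inhibition was scored against vehicle-treated controls.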

[13] = NCI Yeast Anticancer Drug Screen. Data for the mlh1 rad18 strain (AID 175); settings: S. cerevisiae mlh1 rad18 strain growth inhibition, active compounds read high
Summary of the method: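 Growth inhibition of the yeast strain was measured after compound exposure and expressed relative to vehicle-treated controls. The strain carries defined defects in DNA damage repair.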

[14] = NCI Yeast Anticancer Drug Screen. Data for the rad18 strain (AID 177); settings: S. cerevisiae rad18 mutant growth inhibition, active compounds read high
Summary of the method: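 Yeast carrying a defined DNA damage repair alteration were exposed to compounds. Growth inhibition was expressed relative to vehicle-treated controls.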

[15] = NCI Yeast Anticancer Drug Screen. Data for the cln2 rad14 strain (AID 165);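 also: 0% = growth equal to vehicle treated cultures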; settings: S. cerevisiae cln2 rad14 strain, active compounds read high
Summary of the method: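 Yeast carrying cln2 and rad14 alterations (cell cycle control and DNA damage repair) were exposed to compounds. Growth inhibition was measured against vehicle-treated controls.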

[16] = at 5.0 µM (retest, dose inferred, filed as 0.5)
[17] = at 50.0 µM (retest, dose inferred, filed as 5.0)

Measured: growth inhibition

O=C1C(C(O)(C(F)(F)F)C(F)(F)F)CCC1C(O)(C(F)(F)F)C(F)(F)F (stereo not given)
inactive: [1]; at 1.2 µM 3% | [1]; at 3.7 µM 6% | [1]; at 11.0 µM 8% | [1]; at 33.0 µM 19% | [1]; at 100.0 µM 33% | [2]; at 1.2 µM -3% | [2]; at 3.7 µM -2% | [2]; at 11.0 µM 3% | [2]; at 33.0 µM 18% | [2]; at 100.0 µM 10% | [3]; at 1.2 µM 1% | [3]; at 3.7 µM 2% | [3]; at 11.0 µM 8% | [3]; at 33.0 µM 9% | [3]; at 100.0 µM 34% | [4]; at 1.2 µM -4% | [4]; at 3.7 µM -14% | [4]; [16] 2% | [4]; at 11.0 µM -22% | [4]; at 33.0 µM 3% | [4]; [17] 33% | [4]; at 50.0 µM 22.3% | [4]; at 100.0 µM 30% | [5]; at 1.2 µM 7% | [5]; at 3.7 µM 8% | [5]; [16] 9% | [5]; at 11.0 µM 10% | [5]; at 33.0 µM 20% | [5]; [17] 26% | [5]; at 50.0 µM 42.6% | [5]; at 100.0 µM 32% | [6]; at 1.2 µM 4% | [6]; at 3.7 µM 6% | [6]; at 11.0 µM 14% | [6]; at 33.0 µM 28% | [6]; at 100.0 µM 49% | [7]; [16] 4% | [7]; [17] 54% | [7]; at 50.0 µM 67.3% | [8]; at 1.2 µM 5% | [8]; at 3.7 µM 2% | [8]; at 11.0 µM 8% | [8]; at 33.0 µM 27% | [8]; at 100.0 µM 42% | [9]; at 1.2 µM -1% | [9]; at 3.7 µM 0% | [9]; [16] -12% | [9]; at 11.0 µM 0% | [9]; at 33.0 µM 11% | [9]; [17] 32% | [9]; at 50.0 µM 28.4% | [9]; at 100.0 µM 24% | [10]; at 1.2 µM 1% | [10]; at 3.7 µM 4% | [10]; at 11.0 µM 8% | [10]; at 33.0 µM 23% | [10]; at 100.0 µM 39% | [11]; at 1.2 µM 5% | [11]; at 3.7 µM 7% | [11]; at 11.0 µM 11% | [11]; at 33.0 µM 22% | [11]; at 100.0 µM 33% | [12]; at 1.2 µM 3% | [12]; at 3.7 µM 8% | [12]; at 11.0 µM 9% | [12]; at 33.0 µM 28% | [12]; at 100.0 µM 43% | [13]; [16] 2% | [13]; [17] 49% | [13]; at 50.0 µM 69.5% | [14]; at 1.2 µM 4% | [14]; at 3.7 µM 6% | [14]; at 11.0 µM 3% | [14]; at 33.0 µM -2% | [14]; at 100.0 µM 11%

COc1cc(C(C)C(C(=O)O)C(=O)C(=O)O)cc(OC)c1OC (stereo not given)
active: [15]; [17] 76%
inactive: [1]; at 1.2 µM 0% | [1]; at 3.7 µM 2% | [1]; at 11.0 µM 3% | [1]; at 33.0 µM 4% | [1]; at 100.0 µM 5% | [2]; at 1.2 µM -3% | [2]; at 3.7 µM -7% | [2]; at 11.0 µM -4% | [2]; at 33.0 µM -8% | [2]; at 100.0 µM 1% | [3]; at 1.2 µM 1% | [3]; at 3.7 µM 2% | [3]; at 11.0 µM 2% | [3]; at 33.0 µM 1% | [3]; at 100.0 µM 21% | [4]; at 1.2 µM 3% | [4]; at 3.7 µM 3% | [4]; [16] -41% | [4]; at 11.0 µM 4% | [4]; at 33.0 µM 5% | [4]; [17] -9% | [4]; at 50.0 µM 0.85% | [4]; at 100.0 µM 4% | [5]; at 1.2 µM -5% | [5]; at 3.7 µM -3% | [5]; [16] 7% | [5]; at 11.0 µM -3% | [5]; at 33.0 µM -2% | [5]; [17] -4% | [5]; at 50.0 µM 9.9% | [5]; at 100.0 µM 0% | [6]; at 1.2 µM -1% | [6]; at 3.7 µM -2% | [6]; at 11.0 µM 2% | [6]; at 33.0 µM 3% | [6]; at 100.0 µM 5% | [8]; at 1.2 µM 2% | [8]; at 3.7 µM 5% | [8]; at 11.0 µM 4% | [8]; at 33.0 µM 5% | [8]; at 100.0 µM 7% | [15]; [16] 10% | [15]; at 50.0 µM -22.4% | [9]; at 1.2 µM 1% | [9]; at 3.7 µM -1% | [9]; [16] 4% | [9]; at 11.0 µM -6% | [9]; at 33.0 µM -3% | [9]; [17] 11% | [9]; at 50.0 µM 44.6% | [9]; at 100.0 µM -2% | [10]; at 1.2 µM 1% | [10]; at 3.7 µM 0% | [10]; at 11.0 µM 2% | [10]; at 33.0 µM -1% | [10]; at 100.0 µM 2% | [11]; at 1.2 µM 0% | [11]; at 3.7 µM 0% | [11]; at 11.0 µM 2% | [11]; at 33.0 µM 3% | [11]; at 100.0 µM 6% | [12]; at 1.2 µM -1% | [12]; at 3.7 µM -1% | [12]; at 11.0 µM 0% | [12]; at 33.0 µM 2% | [12]; at 100.0 µM 6% | [13]; [16] -3% | [13]; [17] 41% | [13]; at 50.0 µM 44.9% | [14]; at 1.2 µM -5% | [14]; at 3.7 µM -2% | [14]; at 11.0 µM -4% | [14]; at 33.0 µM 1% | [14]; at 100.0 µM 9%
